PubChem BioAssay AID1159580 (chemical genetic matrix, 2015)
The campaign covered roughly 5,500 compounds. About 2,000 (36%) were called active. Another 18% or so got no clear call; they are omitted. Cut-off read from the data, not from the text of the source: active = normalized growth mostly below about 0.91 (no sharp cut-off); inconclusive = no clear call, values can overlap the other calls; inactive = mostly above about 0.92. The list shows a part of the results.

Assay: chemical genetic growth profiling, strain panel (AID 1159580);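 note: tested at 20 µM; growth read once vehicle control cultures reached saturation at 30 °C; 1 = growth at the plate median or of vehicle wells; lower values mean less growth of the strain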
Details: growth OD

Measured: normalized growth

O=C1C(O)=C(O)C(=O)C(O)=C1O
inactive: S. cerevisiae deletion strains, locus YJR075W, strain HOC1, active compounds read low 0.999 | S. cerevisiae deletion strains, locus YKL009W, strain mrt4, active compounds read low 0.983 | S. cerevisiae deletion strains, locus YKL068W, active compounds read low 0.979 | S. cerevisiae deletion strains, locus YKL085W, strain MDH1 (second series), active compounds read low 0.956 | S. cerevisiae deletion strains, locus YKL085W, strain MDH1, active compounds read low 0.956 | S. cerevisiae deletion strains, locus YKL160W, strain elf1, active compounds read low 1.03 | S. cerevisiae deletion strains, locus YKL190W, strain CNB1, active compounds read low 0.98 | S. cerevisiae deletion strains, locus YKR001C, strain vps1, active compounds read low 0.995 | S. cerevisiae deletion strains, locus YKR026C, strain gcn3, active compounds read low 1.02 | S. cerevisiae deletion strains, locus YKR091W, strain srl3, active compounds read low 0.999 | S. cerevisiae deletion strains, locus YLL001W, strain dnm1, active compounds read low 1.01 | S. cerevisiae deletion strains, locus YLL026W, active compounds read low 1.02 | S. cerevisiae deletion strains, locus YLL041C, strain sdh2, active compounds read low 1.01 | S. cerevisiae deletion strains, locus YLR027C, strain aat2, active compounds read low 1.02 | S. cerevisiae deletion strains, locus YLR039C, strain RIC1, active compounds read low 0.957 | S. cerevisiae deletion strains, locus YLR058C, strain SHM2, active compounds read low 0.98 | S. cerevisiae deletion strains, locus YLR102C, strain apc9, active compounds read low 0.989 | S. cerevisiae deletion strains, locus YLR113W, strain HOG1, active compounds read low 0.969 | S. cerevisiae deletion strains, locus YLR221C, strain rsa3, active compounds read low 1 | S. cerevisiae deletion strains, locus YLR258W, strain gsy2, active compounds read low 1.03 | S. cerevisiae deletion strains, locus YLR262C, strain YPT6 (second series), active compounds read low 0.995 | S. cerevisiae deletion strains, locus YLR262C, strain YPT6, active compounds read low 0.946 | S. cerevisiae deletion strains, locus YLR268W, strain sec22, active compounds read low 0.964 | S. cerevisiae deletion strains, locus YLR320W, strain mms22, active compounds read low 1.01 | S. cerevisiae deletion strains, locus YLR330W, strain CHS5, active compounds read low 1.01 | S. cerevisiae deletion strains, locus YLR342W, strain FKS1 (second series), active compounds read low 1.07 | S. cerevisiae deletion strains, locus YLR342W, strain FKS1, active compounds read low 1.01 | S. cerevisiae deletion strains, locus YLR357W, strain rsc2, active compounds read low 0.989 | S. cerevisiae deletion strains, locus YLR370C, strain arc18, active compounds read low 1.01 | S. cerevisiae deletion strains, locus YLR371W, strain rom2, active compounds read low 1 | S. cerevisiae deletion strains, locus YLR384C, strain iki3, active compounds read low 1.03 | S. cerevisiae deletion strains, locus YLR418C, strain cdc73, active compounds read low 0.944 | S. cerevisiae deletion strains, locus YML016C, strain PPZ1, active compounds read low 0.988 | S. cerevisiae deletion strains, locus YML032C, strain rad52, active compounds read low 1.01 | S. cerevisiae deletion strains, locus YML120C, strain ndi1, active compounds read low 1.01 | S. cerevisiae deletion strains, locus YML124C, strain tub3, active compounds read low 0.997 | S. cerevisiae deletion strains, locus YMR058W, strain fet3, active compounds read low 1.02 | S. cerevisiae deletion strains, locus YMR078C, strain ctf18, active compounds read low 0.995 | S. cerevisiae deletion strains, locus YMR125W, strain sto1, active compounds read low 1.02 | S. cerevisiae deletion strains, locus YMR129W, active compounds read low 1.01 | S. cerevisiae deletion strains, locus YMR205C, strain PFK2, active compounds read low 1 | S. cerevisiae deletion strains, locus YMR223W, strain ubp8, active compounds read low 1.03 | S. cerevisiae deletion strains, locus YMR231W, strain pep5, active compounds read low 1 | S. cerevisiae deletion strains, locus YMR263W, strain SAP30, active compounds read low 0.96 | S. cerevisiae deletion strains, locus YMR307W, strain GAS1, active compounds read low 1.03 | S. cerevisiae deletion strains, locus YNL067W, strain RPL9B, active compounds read low 0.969 | S. cerevisiae deletion strains, locus YNL071W, strain lat1, active compounds read low 1.02 | S. cerevisiae deletion strains, locus YNL128W, strain TEP1, active compounds read low 0.944 | S. cerevisiae deletion strains, locus YNL153C, strain GIM3, active compounds read low 0.956 | S. cerevisiae deletion strains, locus YNL183C, strain NPR1, active compounds read low 0.927 | S. cerevisiae deletion strains, locus YNL209W, strain ssb2, active compounds read low 1 | S. cerevisiae deletion strains, locus YNL233W, strain BNI4, active compounds read low 0.982 | S. cerevisiae deletion strains, locus YNL248C, strain rpa49, active compounds read low 1.05 | S. cerevisiae deletion strains, locus YNL250W, strain rad50, active compounds read low 0.966 | S. cerevisiae deletion strains, locus YNL271C, strain bni1, active compounds read low 0.998 | S. cerevisiae deletion strains, locus YNL298W, strain CLA4, active compounds read low 0.98 | S. cerevisiae deletion strains, locus YNL307C, strain MCK1, active compounds read low 1.02 | S. cerevisiae deletion strains, locus YNL322C, strain KRE1 (second series), active compounds read low 1.02 | S. cerevisiae deletion strains, locus YNL322C, strain KRE1, active compounds read low 0.98 | S. cerevisiae deletion strains, locus YNR049C, strain mso1, active compounds read low 1.01 | S. cerevisiae deletion strains, locus YNR052C, strain pop2, active compounds read low 1.02 | S. cerevisiae deletion strains, locus YOL006C, strain TOP1, active compounds read low 0.968 | S. cerevisiae deletion strains, locus YOL012C, strain htz1 0.781 | S. cerevisiae deletion strains, locus YOL147C, strain pex11, active compounds read low 0.993 | S. cerevisiae deletion strains, locus YOR001W, strain rrp6, active compounds read low 0.999 | S. cerevisiae deletion strains, locus YOR061W, strain CKA2, active compounds read low 0.961 | S. cerevisiae deletion strains, locus YOR069W, strain VPS5, active compounds read low 1 | S. cerevisiae deletion strains, locus YOR070C, strain gyp1, active compounds read low 1.01 | S. cerevisiae deletion strains, locus YOR080W, strain dia2, active compounds read low 1.02 | S. cerevisiae deletion strains, locus YOR083W, strain WHI5, active compounds read low 0.984 | S. cerevisiae deletion strains, locus YOR106W, strain vam3, active compounds read low 1.02 | S. cerevisiae deletion strains, locus YOR136W, strain idh2, active compounds read low 0.999 | S. cerevisiae deletion strains, locus YOR144C, strain elg1, active compounds read low 0.989 | S. cerevisiae deletion strains, locus YOR184W, strain ser1, active compounds read low 1.08 | S. cerevisiae deletion strains, locus YOR231W, strain MKK1, active compounds read low 0.987 | S. cerevisiae deletion strains, locus YOR265W, strain rbl2, active compounds read low 1.01 | S. cerevisiae deletion strains, locus YOR270C, strain vph1, active compounds read low 1.05 | S. cerevisiae deletion strains, locus YOR290C, strain snf2, active compounds read low 1.02 | S. cerevisiae deletion strains, locus YOR316C, strain cot1, active compounds read low 0.988 | S. cerevisiae deletion strains, locus YPL051W, strain arl3, active compounds read low 1.01 | S. cerevisiae deletion strains, locus YPL055C, strain LGE1, active compounds read low 0.898 | S. cerevisiae deletion strains, locus YPL078C, strain atp4, active compounds read low 1.03 | S. cerevisiae deletion strains, locus YPL106C, strain sse1, active compounds read low 1.03 | S. cerevisiae deletion strains, locus YPL240C, strain hsp82, active compounds read low 1.01 | S. cerevisiae deletion strains, locus YPL241C, strain CIN2, active compounds read low 0.991 | S. cerevisiae deletion strains, locus YPL256C, strain CLN2, active compounds read low 0.964 | S. cerevisiae deletion strains, locus YPR119W, strain clb2, active compounds read low 0.996 | S. cerevisiae deletion strains, locus YPR141C, strain kar3, active compounds read low 0.952 | S. cerevisiae deletion strains, locus YPR163C, strain tif3, active compounds read low 0.998 | S. cerevisiae deletion strains, locus YPR167C, strain met16, active compounds read low 0.99 | S. cerevisiae deletion strains, strain wtn01, active compounds read low 0.994 | S. cerevisiae strains, strain wild type, active compounds read low 0.989
